TSHR antagonist – Antagonists of the Thyroid Stimulating Hormone Receptor: HTS campaign; Thyrotropin receptor (Homo sapiens), P16473; TSHR-expressing cells, TSH-stimulated cAMP HTRF, 2 h; active compounds read low; AID 504810, 2011; activity change, negative = inhibition, % at 11.5 µM; actives 0.2% (n = 330,000);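 active means activity change below a set negative limit, meaning inhibition stronger than a set level, cut at about -70% in these data; inconclusive means activity change between two set negative limits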; further: on the % scale 0 is the no-effect control and ±100 the full control effect
Target sequence (P16473 whole entry, looked up): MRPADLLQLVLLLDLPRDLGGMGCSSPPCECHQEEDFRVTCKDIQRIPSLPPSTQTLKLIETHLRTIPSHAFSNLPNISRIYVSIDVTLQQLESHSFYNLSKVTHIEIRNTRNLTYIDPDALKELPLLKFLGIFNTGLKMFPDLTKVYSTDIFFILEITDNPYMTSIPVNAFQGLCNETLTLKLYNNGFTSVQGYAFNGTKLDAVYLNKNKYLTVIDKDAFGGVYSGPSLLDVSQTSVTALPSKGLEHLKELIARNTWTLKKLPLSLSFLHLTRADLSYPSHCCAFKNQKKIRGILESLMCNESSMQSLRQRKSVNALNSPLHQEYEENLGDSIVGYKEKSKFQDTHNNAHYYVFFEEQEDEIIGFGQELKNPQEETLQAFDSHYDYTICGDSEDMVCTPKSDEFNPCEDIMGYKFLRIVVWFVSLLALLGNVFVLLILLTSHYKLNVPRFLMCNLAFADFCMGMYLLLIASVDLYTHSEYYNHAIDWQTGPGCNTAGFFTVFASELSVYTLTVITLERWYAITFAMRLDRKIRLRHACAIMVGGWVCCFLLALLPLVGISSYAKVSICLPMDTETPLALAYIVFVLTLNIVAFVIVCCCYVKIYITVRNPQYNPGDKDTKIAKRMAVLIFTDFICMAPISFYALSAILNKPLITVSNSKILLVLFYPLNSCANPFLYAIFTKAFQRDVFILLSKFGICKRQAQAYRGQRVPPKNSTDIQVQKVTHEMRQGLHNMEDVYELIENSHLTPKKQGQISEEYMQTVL
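Read-out is FRET at 665 nm (cryptate excitation 337 nm) from a cryptate-tagged anti-cAMP antibody, competed by cell cAMP against cAMP-d2. Compounds are tested on freshly harvested TSHR cells challenged with 4nM TSH (EC80) for 2 hours at 37 deg C.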
uPA surface inh – qHTS for Inhibitors of Cell Surface uPA Generation; cell surface uPA generation assay, qHTS; Potency, µM (series often up to 38.3 µM), for the others: at the top dose activity change, negative = inhibition, usual class: inhibitors; actives 0.31% (n = 330,000); active means well fitted inhibition curve with a large enough effect; inconclusive means small, poorly fitted or top-dose-only effect; inactive means no such curve, though single readings can be large or run the other way; tested in mouse RAW 264.7 cells; further: potency means the concentration at half of the fitted maximal effect; on the % scale 0 is the no-effect control and ±100 the full control effect; nearly all actives have a fitted effect of over 55% in size
TCR act – Activators of T cell receptors: qHTS campaign | 330,000 tested, under 10 active | primary human leukocytes, anti-CD3, IL-2 HTRF, 48 h | Potency, µM (top dose mostly 9.22 µM), without a hit: top-dose activation of IL-2 secretion, actives largely listed as activators | AID 504894, 2011; further: % of control where 0% means no effect
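1) Mix primary human leukocytes, a-CD3 beads and compound. 2) Incubate 48 hr. 3) Add HTRF IL-2 reagents (a-IL-2-K, a-IL-2-d2).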
PKM2 activator – qHTS Assay for Activators of Human Muscle isoform 2 Pyruvate Kinase; purified PKM2, Kinase-Glo ATP luminescence, activation; response scale: 0% is enzyme alone, no compound; Potency, µM (highest dose often 57.5 µM), inactives show top-dose activation, hits mostly activators; actives 0.34% (n = 260,000); further: potency means the concentration at half of the fitted maximal effect; on the % scale 0 is the no-effect control and ±100 the full control effect; nearly all actives have a fitted effect of over 55% in size
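Kinase-Glo luminescence reports ATP generated from ADP (0.1 mM) and PEP (0.5 mM) by purified hPK-M2 after 1 h at room temperature, pH 7.2 imidazole buffer; intermediate enzyme activity allows detecting inhibitors and activators.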
Numbers without * were called inactive; [ ] = remark or other dose. Rows were chosen to be rich in hits. Some 0.75% of all compounds tested hit in one or more screens of this group. Unless noted, the call rests on the fitted dose curve; in most records, active means well fitted curve in the direction sought with a large enough effect; inconclusive means small, poorly fitted or top-dose-only effect, or another doubt; inactive means no such curve, though single readings can be large; an effect the other way counts as inactive or inconclusive.

How did Cc1ccc2c(c1)COc1c3ccc(C(=O)NCCO)cc3nn1-2 do in these assays?
TSHR antagonist: 10; uPA surface inh: inconclusive; TCR act: 1%; PKM2 activator: -19%

Results for Cc1cc2cc(CCNC(=O)c3ccc(S(=O)(=O)N4CCCC4)cc3)c(=O)[nH]c2cc1C ?
TSHR antagonist: -77*; uPA surface inh: inconclusive; TCR act: -8%; PKM2 activator: 3%

Results for Cn1nc(C(=O)NCCCN2CCCCC2)c2c1-c1ccccc1SC2 ?
TSHR antagonist: 32; uPA surface inh: -4%; TCR act: 3%; PKM2 activator: -2%[0.46 µM]

What do the screens show for `COc1ccc(C(=O)Nc2ccc(Cl)c(S(=O)(=O)N3CCOCC3)c2)cc1`?
TSHR antagonist: -45; uPA surface inh: -1%; TCR act: -2%[46.1 µM]

What do the screens show for `CCC(C)Sc1cccc(-c2nc3cc(C)ccn3c2NC2CCCCC2)c1` (stereo not drawn)?
TSHR antagonist: -17; uPA surface inh: -2%; TCR act: 2%

Results for Nc1nc(-c2ccccc2)c(-c2ccccc2)s1 ?
TSHR antagonist: -8; uPA surface inh: -1%; TCR act: -6%; PKM2 activator: 5%

Results for CC(C)N1CC(C(=O)Nc2cc(Cl)cc(Cl)c2)CC1=O (stereo not drawn) ?
TSHR antagonist: -1; uPA surface inh: 7.1µM*; TCR act: -14%; PKM2 activator: 2%

How did CCOc1ccc(CNC(=O)Cn2ccc3cc(S(=O)(=O)N4CCCC4)ccc32)cc1 do in these assays?
TSHR antagonist: 0; uPA surface inh: -2%; TCR act: 2%; PKM2 activator: 1%

Results for Cc1cnc(NC(=O)CSc2ccc(Cl)cc2)s1 ?
TSHR antagonist: -16; uPA surface inh: 5%; TCR act: 4%; PKM2 activator: 2%

What do the screens show for `CC(C)Cn1cnc2c1c(=O)n(CC(=O)NC(=O)NC(C)(C)C)c(=O)n2Cc1ccccc1`?
TSHR antagonist: -8; uPA surface inh: 1%; TCR act: 16%; PKM2 activator: 11%

How did CCC1(c2ccccc2)NC(=O)N(CC(=O)N(C)CC(=O)Nc2ccc(F)c(F)c2F)C1=O (stereo not drawn) do in these assays?
TSHR antagonist: 6; uPA surface inh: -3%; TCR act: -2%

Results for O=C1Nc2ccccc2/C1=C\C(=O)c1ccccc1 ?
TSHR antagonist: -3; uPA surface inh: inconclusive; TCR act: 6%

What do the screens show for `CCc1cc(CNC(=O)CC2C(=O)NCCN2Cc2ccc(-c3ccccc3)cc2)on1` (stereo not drawn)?
TSHR antagonist: -113*; uPA surface inh: -5%; TCR act: -7%

What do the screens show for `O=C(NCc1ccco1)/C(=C\c1cccs1)NC(=O)c1ccco1`?
TSHR antagonist: -3; uPA surface inh: -1%; TCR act: 3%; PKM2 activator: 28µM*

What do the screens show for `COC(=O)C1=C(C(=O)OC)[C@@H]2N(C)c3ccc(OC)cc3[C@@]23C[C@@H](C(=O)OC)N(S(=O)(=O)c2ccc(C(F)(F)F)cc2)C3=N1`?
PKM2 activator: -1%[11.5 µM]

Results for COc1ccc(C(=O)Nc2ccccc2C(=O)NCCN2CCOCC2)cc1OC ?
TSHR antagonist: 0; uPA surface inh: 2%; TCR act: -2%; PKM2 activator: -14%

What do the screens show for `COc1cccc(OC)c1C(=O)Nc1sc2c(c1C#N)CCC2`?
TSHR antagonist: -118*; uPA surface inh: 16%; PKM2 activator: -2%

How did O=S1(=O)c2ccc(Br)cc2N2CC[C@H](C2)N1Cc1ccc(Cl)cc1 do in these assays?
uPA surface inh: 3.2µM*; TCR act: 9%

Results for Cc1cccc(NC(=O)C(=O)NCCCc2ccccc2)c1 ?
TSHR antagonist: -11; TCR act: 8%[46.1 µM]; PKM2 activator: -2%

What do the screens show for `CCN(CC)S(=O)(=O)c1cccc(C(=O)N/N=C/c2ccc([N+](=O)[O-])o2)c1`?
TSHR antagonist: 0; uPA surface inh: -17%; TCR act: -4%; PKM2 activator: 0%

How did CN(Cc1cnn(Cc2ccccc2)c1)C(=O)c1cccc(S(=O)(=O)N2CCOCC2)c1 do in these assays?
TSHR antagonist: 13; uPA surface inh: 6.3µM*; TCR act: -2%

Results for Cc1cccn(Cc2c(F)cccc2Cl)c1=O ?
TSHR antagonist: 4; uPA surface inh: 4%; TCR act: -56%; PKM2 activator: 32µM*

What do the screens show for `CCOC(=O)c1sc(NC(=O)CCc2ccccc2)nc1C`?
TSHR antagonist: -2; uPA surface inh: 4.5µM*; TCR act: 6%; PKM2 activator: -2%[11.5 µM]

How did CCCCc1nnc(NC(=O)CCc2ccccc2)s1 do in these assays?
TSHR antagonist: 73; uPA surface inh: 15%; TCR act: 3%; PKM2 activator: 6%

Results for CCOC(CCn1c(SCC(=O)Nc2cc(C)on2)nc2ccccc2c1=O)OCC ?
TSHR antagonist: -4; uPA surface inh: 3%; TCR act: -1%; PKM2 activator: 5%

How did Cn1cc([N+](=O)[O-])c(C(=O)NC2CCCCCCC2)n1 do in these assays?
TSHR antagonist: 25; PKM2 activator: 1%

Results for COc1ccc(NC(=O)c2cccnc2)c([N+](=O)[O-])c1 ?
TSHR antagonist: 5; uPA surface inh: -15%; TCR act: -4%; PKM2 activator: 12%

What do the screens show for `Cn1nc([N+](=O)[O-])c(C(C#N)c2ccccn2)c(Cl)c1=O` (stereo not drawn)?
TSHR antagonist: 9; uPA surface inh: inconclusive; TCR act: -49%; PKM2 activator: -1%

Results for O=c1cc[nH]c2ccc(OC(F)(F)F)cc12 ?
TSHR antagonist: -2; uPA surface inh: -1%; TCR act: 4%; PKM2 activator: -7%

How did CCOc1ccc(NC(=O)c2ccccn2)cc1 do in these assays?
TSHR antagonist: 3; uPA surface inh: 1.6µM*; TCR act: 8%[46.1 µM]; PKM2 activator: -49%

How did CCOC(=O)N1CCN(CC(=O)Nc2sccc2C#N)CC1 do in these assays?
TSHR antagonist: 0; uPA surface inh: 11µM*; TCR act: -5%; PKM2 activator: 8%

Results for N#C/C(=C\c1ccc(O)c(O)c1)C(=O)N1CCc2ccccc21 ?
TSHR antagonist: 0; uPA surface inh: 3.5µM*; TCR act: -2%

What do the screens show for `C/C=C\C=C\C(=O)N1CC2(CC(c3cccc(NC(=O)CC)c3)=NO2)C[C@H]1C(N)=O` (stereo partly drawn)?
TSHR antagonist: 2; uPA surface inh: 9%; TCR act: -1%; PKM2 activator: 7.9µM*

Results for Nc1ccc(C#Cc2ccc3c(=O)c4ccccc4oc3c2)cc1 ?
TSHR antagonist: 2; uPA surface inh: 1.3µM*; TCR act: 5%; PKM2 activator: -5%

How did CCCCS(=O)(=O)N1CCc2nc(-c3ccccc3)c3c(c2C1)CO[C@@H](C)C3 do in these assays?
PKM2 activator: -2%[11.5 µM]
